This is an account of results in PubChem BioAssay (NCATS).

Molecules are shown by their SMILES. Inconclusive results are not listed. A call without a number means that no potency is given here. The source made the active and inactive calls. Calls follow the shape of the dose curve; as a rule, active = well fitted inhibition curve with a large enough effect; inconclusive = small, poorly fitted or top-dose-only effect; inactive = flat fitted curve, though single readings scatter.
Potency is read from the fitted curve at half-maximal effect.

A short description of this assay: P-glycoprotein substrates identified in KB-8-5-11 adenocarcinoma cell line, qHTS therapeutic library screen (AID 1346987). Also: nearly all actives have a fitted effect of over 65% in size. Particulars: KB-8-5-11 (P-gp overexpressing) viability, CellTiter-Glo, 72 h; series mostly up to 44.5 µM. Put shortly: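 Steps: plate 500 KB-8-5-11 cells/well in DMEM + 10% FCS (colchicine removed); pin compounds in dose-response; incubate 72 h, 37 degree C, 5% CO2; add CellTiter-Glo, 5 min; read luminescence.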
For orientation: Quantitative high-throughput screening tests each substance at several concentrations.
With `CC1(O)CCC(C(C)(C)O)CC1` (stereo not given), the Potency entry was “inactive”.

Turning to `CN(CCO)CC(O)Cn1cnc2c1c(=O)n(C)c(=O)n2C` (stereo not given) (tested in a mixture with another compound), the Potency result was “inactive”.

In the case of `CC1CCC(NC(=O)N(CCCl)N=O)CC1` (stereo not given), the Potency entry was “inactive”.

As for `CN[C@@H]1[C@@H](O)[C@@H](O[C@@H]2[C@@H](O)[C@H](O[C@H]3O[C@H](CN)[C@@H](O)[C@H](O)[C@H]3O)[C@@H](N)C[C@H]2NC(=O)C(O)CN)OC[C@]1(C)O` (stereo not given in full), the Potency result was “inactive”.

Take `CCCCCCCCCCCCOCCCN`: the Potency entry was “inactive”.

Turning to `CNC(=O)OCc1cccc(COC(=O)NC)n1`, the Potency result is “inactive”.

For the molecule `CO/N=C(/C(=O)N[C@@H]1C(=O)N2C(C(=O)O)=C(COC(N)=O)CS[C@H]12)c1ccco1`, the Potency result is “inactive”.

For `O=C(O)C1=C(CSc2nnnn2CS(=O)(=O)O)CS[C@@H]2[C@H](NC(=O)[C@H](O)c3ccccc3)C(=O)N12`, the Potency entry was “inactive”.

For `NC(=O)[C@H]1O[C@@H](O)[C@H](O)[C@@H](O)[C@@H]1O`, the Potency result was “inactive”.

On to `Cc1cc(-c2ccc(N=Nc3ccc4c(S(=O)(=O)O)cc(S(=O)(=O)O)c(N)c4c3O)c(C)c2)ccc1N=Nc1ccc2c(S(=O)(=O)O)cc(S(=O)(=O)O)c(N)c2c1O`, for which the Potency was 6.51 µM (active).

Regarding `Cn1nnnc1SCC1=C(C(=O)O)N2C(=O)[C@@H](NC(=O)[C@H](O)c3ccccc3)[C@H]2SC1`, the Potency result is “inactive”.

For `CCOC(=O)c1cc(-c2ccccc2)nc2ccc(C)cc12`, the Potency entry was “inactive”.

With `N[C@H](CC(=O)O)C(=O)O`, the Potency entry was “inactive”.

Consider `O=C1NC(=O)[C@H]2[C@@H]1[C@@H]1C=C[C@H]2C1`, for which the Potency entry is “inactive”.

For `CC1(C)[C@@H]2CC[C@@]1(C)[C@H](OC(=O)CSC#N)C2`, the Potency result was “inactive”.

Consider `CC(=O)Oc1cccc(C(=O)O)c1OC(C)=O`, for which the Potency result is “inactive”.

`C[C@H](O)CN(C)C`: the Potency entry was “inactive”.

For `CN(Cc1ccccc1)Cc1ccccc1`, the Potency entry is “inactive”.

On to `CCCc1ccc(C(=O)O)cc1`, for which the Potency entry was “inactive”.

With `CCc1cn([C@H]2C[C@H](O)[C@@H](CO)O2)c(=O)[nH]c1=O`, the Potency result was “inactive”.

For the molecule `OC[C@H]1O[C@@H](O[C@H]2[C@H](O)[C@@H](O)[C@H](O)O[C@@H]2CO)[C@H](O)[C@@H](O)[C@@H]1O`, the Potency result is “inactive”.

For the molecule `FC(F)(F)C(F)(F)C(F)(F)C(F)(F)C(F)(F)F`, the Potency entry was “inactive”.

For `CC1(C)S[C@@H]2[C@H](NC(=O)C3(N)CCCCC3)C(=O)N2[C@H]1C(=O)O`, the Potency entry is “inactive”.

In the case of `CN1CCN(C(c2ccccc2)c2ccc(Cl)cc2)CC1` (stereo not given), the Potency result was “inactive”.

For the molecule `Cc1ccc(S(=O)(=O)NCl)cc1`, the Potency entry was “inactive”.

For the molecule `F[Si-2](F)(F)(F)(F)F`, the Potency entry is “inactive”.

With `C=CC[N@@+]12CC[C@@]34c5ccccc5N5/C=C6/[C@H]7C[C@H]8[C@@]9(CC[N@@+]8(CC=C)C/C7=C/CO)c7ccccc7N(/C=C(/[C@@H](C[C@@H]31)/C(=C\CO)C2)[C@H]54)[C@@H]69`, the Potency result was “inactive”.

On to `O=P(O)(O)OC[C@H](O)CO`, for which the Potency entry was “inactive”.

On to `NC(=O)C1c2ccccc2CCc2ccccc21`, for which the Potency result was “inactive”.

Take `CCOc1ccc(S(=O)(=O)O)c2cccnc12`: the Potency result is “inactive”.

`CC(C)(Oc1ccc(C2CCCc3ccccc32)cc1)C(=O)O` (stereo not given): the Potency entry is “inactive”.

For `NC[C@@H]1CC[C@@H](N)[C@@H](O[C@H]2[C@H](O)[C@@H](O[C@H]3O[C@H](CO)[C@@H](O)[C@H](N)[C@H]3O)[C@H](N)C[C@@H]2N)O1`, the Potency entry was “inactive”.

With `NC(=O)OC[C@@H]1[C@H](NC(=O)/C(=N\OCC(=O)O)c2csc(N)n2)C(=O)N1S(=O)(=O)O`, the Potency result was “inactive”.

In the case of `C=CC(=O)O`, the Potency entry was “inactive”.

For the molecule `O=C1c2ccccc2CN2C(=O)c3ccccc3CN12`, the Potency result is “inactive”.

As for `CC1=CC(=C(c2ccc(N)cc2)c2ccc(N)cc2)C=CC1=N`, the Potency is 14.6 µM (active).

For the molecule `CC1CCCCN1CCCOC(=O)c1ccccc1` (stereo not given), the Potency entry was “inactive”.

In the case of `O=C1[O][Bi][O]c2ccccc21`, the Potency result is “inactive”.

For `CC[C@@H](C)[C@H](N)C(=O)O`, the Potency result was “inactive”.

On to `CO/N=C(\C(=O)N[C@@H]1C(=O)N2C(C(=O)O)=C(CSC(=O)c3ccco3)CS[C@H]12)c1csc(N)n1`, for which the Potency entry is “inactive”.
